Screening data from PubChem.
G9a inh = blocks human histone lysine methyltransferase G9a | Q96KQ7 | G9a H3K9 monomethylation, AlphaScreen, 2 h | Potency, µM (titrated, usually from 102 µM), hits mostly inhibitors | hit rate 8.8% among 350,000 | AID 504332; also: nearly all actives have a fitted effect of over 75% in size
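Step 1: enzyme (final 20 nM) with compound, 15 min RT. Step 2: substrate peptide 500 nM and SAM 20 uM, 2 h RT. Step 3: anti-H3K9me1 antibody and AlphaScreen beads, 10 min, then plate read.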
HP1b chromo inh = inhibitors of HP1-beta chromodomain binding to methylated histone tails | AID 540317 | hit rate 0.56% among 390,000 | P83916 | Potency, µM (doses to about 114 µM), actives largely listed as inhibitors | AlphaScreen HP1-beta / biotin-H3K9me3 peptide binding; also: nearly all actives have a fitted effect of over 70% in size
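HP1-beta protein (50 nM final) preincubated 30 min at room temperature with biotinylated H3(1-18)K9me3 peptide (50 nM) in PBS pH 7.4, 0.01% Tween-20, then compound added for 30 min. AlphaScreen streptavidin donor/nickel chelate acceptor beads (10 ug/mL final), 30 min dark, luminescence read.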
BAZ2B inh = BAZ2B (human) inhibition. Q9UIF8. AlphaScreen BAZ2B-H3K14Ac peptide displacement. Potency, µM (doses to about 114 µM), actives largely listed as inhibitors. hit rate 4.4% among 360,000. AID 504333; also: nearly all actives have a fitted effect of over 60% in size
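Multi-concentration screen (max 110 uM) measuring displacement of acetylated histone H3 peptide from BAZ2B by AlphaScreen, using 50 nM protein, 50 nM peptide and 10 ug/mL streptavidin donor plus Ni-chelate acceptor beads.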
GLS inh = glutaminase GLS (human) inhibition; Potency, µM (top dose mostly 45.5 µM), usual class: inhibitors; hit rate 0.21% among 410,000; GLS enzymatic activity, qHTS titration; AID 624170
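hKGA in 45 mM KH2PO4 pH 8.2, 0.02% Tween-20 with pin-transferred compounds; 1 mM L-glutamine (stock) plus glutamate oxidase/HRP/Amplex Red coupling added. Fluorescence read initially and after 30 min at RT.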
JMJD2A Tudor = JMJD2A Tudor domain (human) inhibition; AID 504339; AlphaScreen JMJD2A-Tudor / H3K4me3 peptide binding; O75164; hit rate 4.4% among 390,000; Potency, µM (top dose mostly 114 µM), usual class: inhibitors; also: nearly all actives have a fitted effect of over 50% in size
Target sequence (O75164 whole entry, looked up, the tested form may be a part): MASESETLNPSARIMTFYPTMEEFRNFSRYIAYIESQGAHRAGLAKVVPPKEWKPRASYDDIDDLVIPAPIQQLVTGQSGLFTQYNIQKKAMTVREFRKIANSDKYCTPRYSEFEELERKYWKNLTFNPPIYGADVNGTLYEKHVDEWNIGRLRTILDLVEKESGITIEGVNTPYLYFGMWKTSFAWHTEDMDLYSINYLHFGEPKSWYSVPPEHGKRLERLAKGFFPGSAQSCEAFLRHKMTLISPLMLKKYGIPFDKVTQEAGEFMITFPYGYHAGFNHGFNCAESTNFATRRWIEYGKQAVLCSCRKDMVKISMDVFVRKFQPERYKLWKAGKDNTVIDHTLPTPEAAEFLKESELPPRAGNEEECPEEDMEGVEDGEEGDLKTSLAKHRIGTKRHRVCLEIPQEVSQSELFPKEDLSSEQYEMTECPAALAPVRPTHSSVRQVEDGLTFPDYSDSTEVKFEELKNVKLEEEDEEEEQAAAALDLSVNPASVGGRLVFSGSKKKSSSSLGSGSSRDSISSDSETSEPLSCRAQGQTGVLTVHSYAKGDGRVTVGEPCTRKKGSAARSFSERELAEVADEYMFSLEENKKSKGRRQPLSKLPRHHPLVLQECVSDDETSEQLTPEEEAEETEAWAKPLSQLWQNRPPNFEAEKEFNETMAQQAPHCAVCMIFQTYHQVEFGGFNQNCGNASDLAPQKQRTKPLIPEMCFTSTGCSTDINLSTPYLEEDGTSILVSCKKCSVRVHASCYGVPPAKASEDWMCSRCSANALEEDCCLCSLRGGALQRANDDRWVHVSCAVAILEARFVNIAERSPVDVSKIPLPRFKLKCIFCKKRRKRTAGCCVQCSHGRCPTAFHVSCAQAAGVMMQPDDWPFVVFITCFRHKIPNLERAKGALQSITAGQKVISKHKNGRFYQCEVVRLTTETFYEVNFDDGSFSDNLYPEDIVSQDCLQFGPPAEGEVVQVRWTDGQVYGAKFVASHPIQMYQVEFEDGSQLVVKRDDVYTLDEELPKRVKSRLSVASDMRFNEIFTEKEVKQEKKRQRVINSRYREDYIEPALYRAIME
A number is an active result; - = inactive; ? = inconclusive; . = no result given; [ ] = remark or other dose. A selection: hits, their analogues and other compounds. The true share with any hit is near 10%. Calls follow the shape of the dose curve; as a rule, active = well fitted curve in the direction sought with a large enough effect; inconclusive = small, poorly fitted or top-dose-only effect, or another doubt; inactive = no such curve, though single readings can be large; an effect the other way counts as inactive or inconclusive.

SMILES	G9a inh	HP1b chromo inh	BAZ2B inh	GLS inh	JMJD2A Tudor
CNS(=O)(=O)c1ccc2nc(NC(=O)c3ccc(N4C(=O)CCC4=O)cc3)sc2c1	3.5µM	-	-	?	?
O=[N+]([O-])c1cc2c(c3cccnc13)COCO2	.	?	.	?	25.1µM
CC(/C=C1\SC(=S)N(CCC(=O)Nc2nc(C)cs2)C1=O)=C\c1ccccc1	?	-	?	-	40µM
O=S(=O)(O)c1cc(Cl)cc(N=Nc2ccc(O)cc2O)c1O	.	?	.	-	20µM
Cc1ccc2nc(Cl)c(C3CC(c4ccco4)=NN3C(=O)CCCC(=O)O)cc2c1 (configuration not stated)	?	-	-	-	-
NC(c1csc(Nc2ncccn2)n1)c1ccccc1Cl (configuration not stated)	.	.	.	-	.
O=C(N/N=C/c1cccnc1)c1ccccc1Cl	-	-	-	-	-
c1ccc(-c2nc(N3CCCCCC3)c3ccccc3n2)nc1	-	-	50µM	-	?
O=C(C[n+]1cn(C(F)F)c2ccccc21)c1ccc(Br)cc1	-	-	50µM	-	-
O=C(Nc1ccc2oc(-c3ccncc3)nc2c1)c1ccco1	40µM	-	?	-	-
O=C(CCCN1C(=O)/C(=C/c2cccs2)SC1=S)Nc1cccc(C(=O)O)c1	?	-	-	-	-
O=C(NNc1nc2cc3c(cc2s1)OCCO3)c1ccc(F)cc1	50µM	-	-	-	-
C#CCOCCOCCOCCNc1nc(N2CCN(C(=O)CCCCCCCCCCNC(=O)[C@H]([C@@H](C)CC)n3cc(CCCCN=C(N)N)nn3)CC2)nc(N2CCN(C(=O)CCCCCCCCCCNC(=O)[C@H](CCCCN)n3cc(C[C@@H](C)CC)nn3)CC2)n1	-[2.33 µM]	.	50.1µM	.	.
Cn1cnc([N+](=O)[O-])c1SCC(O)CCl (configuration not stated)	-	-	-	-	-
COC(=O)c1cc2oc3ccccc3c2n1CC(=O)Nc1ccc(C)cc1C	-	-	-	-	-
FC(F)(F)Oc1ccccc1C(c1nnnn1-c1ccc2c(c1)OCCO2)N1CCN(C/C=C/c2ccccc2)CC1 (configuration not stated)	.	.	.	-	.
COC(=O)C1=C(C)N(Cc2ccccc2)C(=NCCc2c[nH]c3ccccc23)N[C@H]1c1cccc(C(F)(F)F)c1	-[12.7 µM]	-	?	-	56µM
C=CCn1c(SCC(=O)Nc2nnc(C)s2)nnc1-c1cccnc1	-	-	-	-	56µM
C/C(CC(=O)NC1CCCCCC1)=N\NC(=O)c1cnccn1	?	-	-	-	2.24µM
COCCCn1c(Cc2csc(Nc3ccccc3)n2)nnc1SCC(N)=O	6.3µM	-	56µM	-	?
Cc1cc(/C=C2/C(=O)NN(c3ccccc3)C2=O)c(C)n1-c1cccc(O)c1	22.4µM	-	?	-	-
COc1ccc(-n2nc(C(=O)Nc3ccc(Cl)cn3)c3c4ccccc4n(C)c3c2=O)cc1Cl	-	-	.	-	-
NC(=O)c1ccsc1NC(=O)c1ccc2c(c1)CCCC2	-	-	-	-	-
COc1ccc(-c2cc(C(F)F)n3ncc(C(=O)N4CCc5ccccc54)c3n2)cc1	.	?	?	?	20µM
CC(=O)c1cccc(-n2c(=O)c3c4c(sc3n(CC(=O)c3ccc(Cl)cc3)c2=O)CN(C(C)=O)CC4)c1	-	-	-	-	-
SMILES	G9a inh	HP1b chromo inh	BAZ2B inh	GLS inh	JMJD2A Tudor
O=C(O)/C=C\C(=O)Nc1ccc(N2CCN(c3ccc(Cl)cc3)CC2)cc1	10µM	-	?	-	-
Cc1ccc(NC(=O)c2sc3nc4n(c(=O)c3c2C)CCCCC4)c(Br)c1	-	-	-	-	-
O=C(NC(Cc1ccccc1)C(=O)O)/C(=C/c1ccco1)NC(=O)c1cccc([N+](=O)[O-])c1 (configuration not stated)	44.7µM	-	-	-	-
O=C(/C=C/c1ccco1)N1CCC(Cc2ccccc2)CC1	32µM	-	50µM	-	50µM
Cc1ccc(NC(=S)Nc2cccc3cnccc23)cc1	35.5µM	-	?	-	-
CCOc1cc(S(=O)(=O)N2CCCCCC2)ccc1F	-	-	-	-	-
CCOc1ccccc1NS(=O)(=O)c1cnc(N)nc1	-	-	-	-	-
Cc1ccsc1C(=O)N1CCCC(C)(C(=O)O)C1 (configuration not stated)	.	.	.	-	.
COc1ccc(/C=C/c2ccc3ccccc3[n+]2C)cc1OC	35µM	-	-	-	?
O=C(O)c1ccc(CSc2nnc(COc3ccccc3)o2)cc1	44.7µM	-	-	-	-
COc1ccc(CCNC(=O)Cn2cc(C(=O)c3ccc(Cl)cc3)c(=O)c3ccc(C)nc32)cc1OC	-	-	-	-	-
CC(C)(C)c1nn(-c2ccccc2)c2[nH]c(=O)c(CNc3ccc4c(c3)OCCO4)cc12	35µM	?	1.1µM	-	40µM
COc1ccccc1N1CCN(C2CCN(S(=O)(=O)c3ccc(NC(C)=O)cc3)CC2)CC1	-	-	-	-	-
CNC(=S)N(Cc1cc2cc(OC)c(OC)cc2[nH]c1=O)C1CCCC1	.	-	-	-	-
CCSc1nc2nccnc2c(=O)[nH]1	.	-	.	-	-
CCN(CC)S(=O)(=O)c1cc([N+](=O)[O-])ccc1NNC(=O)Nc1ccccc1OC	28µM	-	?	-	?
Nc1ccc2c(c1Br)Cc1ccccc1-2	.	?	.	-	?
CC1(C(=O)NS(=O)(=O)c2ccccc2)CCN1C(=O)CCc1ccccc1 (configuration not stated)	.	.	.	-	.
CN(C)CCCNC(=O)C[C@H]1C[C@H](C(=O)N2CCOCC2)[C@@]2(C)c3[nH]c4cc(-c5ccco5)ccc4c3CCN2C1=O	.	-	.	-	-
Cc1nc(SCc2nc3ccc(F)cc3[nH]2)c2oc3ccccc3c2n1	.	-	.	-	?
O=C(/C=C/c1cccnc1)c1ccc([N+](=O)[O-])cc1	13µM	-	-	-	?
CC(/C=N/NC(=O)c1ccncc1)=C\c1ccc(C(C)C)cc1	-	-	-	-	-
CCc1cccc(N(C(=O)c2csnn2)C(C(=O)NC(C)(C)C)c2ccncc2)c1 (configuration not stated)	-	-	?	-	56.2µM
Cc1cccc(N2CCN(C(=O)c3cn(CC(C)C)c(=O)c4c3c3ccccc3n4C)CC2)c1C	-	-	-	-	-
C=C(C)[C@H]1CC[C@]2(C(=O)O)CC[C@]3(C)[C@@H](CC[C@H]4[C@@]5(C)CC[C@@H](O)C(C)(C)[C@@H]5CC[C@@]43C)[C@H]12	-[21.5 µM]	.	.	.	.
CCOC(=O)c1oc2ccc(CNC3CCCCC3)c(Cl)c2c1C	10µM	?	?	-	4µM
CC(C)n1cnc2c(=S)nc[nH]c21	0.79µM	-	50µM	-	?
CCCN1CCCc2cc(CN(CCCN3CCOCC3)C(=O)Nc3ccc(OCC)cc3)ccc21	13µM	?	40µM	-	28µM
Cc1cc(=O)n(C)c(=O)n1CCCCCN1CCCC1	?	?	50µM	-	2.5µM
CCN1C(=NCC(C)C)N[C@@H](c2cccc(C(F)(F)F)c2)C(C(=O)OC)=C1C	-[12.7 µM]	-	?	-	18µM
